Whole data set: some 9,900 sequences, median “r (bound/input frequency ratio)” near 0.7, cut for the highest 2% near 6.5. The full list was thinned out, with the highest values kept by preference.
B1: ENSMUSG00000043670.203|Diras1 (ssRNA)
RNA: GGGAGUUCUACAGUCCGACGAUCGCUUCGAUAUCCGCAUGCUAGGGCCUGUGUCCCACCCAGAUGAGGGUGACUUAGAAUUCUGUGUUUAUGUGCCUGUGUGUGUGGAUGGGUGUGUGUCUGUCUUGGGAUGGGGUGUUCUUGCACCACUUUGUGUUCUUAGUGAGACCACAGUGUAAGUGGCCGUGUGUGUGUGUGGGGGGGGGCACCUAGACAUUGUGGUGUGUCUGUAUGGCUCUGUGUUUUCAGGGGUGGGUGACACAGGCCUGUCUGAUGAGCACCAGGUCUGUUCCAGGCUGUGGCACUCUUGCGGUCGCACUAGUGUGGAAUUCUCGGGUGUCAAGG
B2: ENSMUSG00000043670.205|Diras1 (ssRNA)
RNA: GGGAGUUCUACAGUCCGACGAUCGCUUCGAUAUCCGCAUGCUACACCCAGAUGAGGGUGACUUAGAAUUCUGUGUUUAUGUGCCUGUGUGUGUGGAUGGGUGUGUGUCUGUCUUGGGAUGGGGUGUUCUUGCACCACUUUGUGUUCUUAGUGAGACCACAGUGUAAGUGGCCGUGUGUGUGUGUGGGGGGGGGCACCUAGACAUUGUGGUGUGUCUGUAUGGCUCUGUGUUUUCAGGGGUGGGUGACACAGGCCUGUCUGAUGAGCACCAGGUCUGUUCCAGGCUGUGGCAAGCUGGCUCCUGCUCUUGCGGUCGCACUAGUGUGGAAUUCUCGGGUGUCAAGG
B3: ENSMUSG00000043670.198|Diras1 (ssRNA)
RNA: GGGAGUUCUACAGUCCGACGAUCGCUUCGAUAUCCGCAUGCUAGAGACUGUCCAGGAGACUUGAGUGGCUCCUGGGCCUGUGUCCCACCCAGAUGAGGGUGACUUAGAAUUCUGUGUUUAUGUGCCUGUGUGUGUGGAUGGGUGUGUGUCUGUCUUGGGAUGGGGUGUUCUUGCACCACUUUGUGUUCUUAGUGAGACCACAGUGUAAGUGGCCGUGUGUGUGUGUGGGGGGGGGCACCUAGACAUUGUGGUGUGUCUGUAUGGCUCUGUGUUUUCAGGGGUGGGUGACACAGGCCUGUCUGACUCUUGCGGUCGCACUAGUGUGGAAUUCUCGGGUGUCAAGG
B4: ENSMUSG00000043670.210|Diras1 (ssRNA)
RNA: GGGAGUUCUACAGUCCGACGAUCGCUUCGAUAUCCGCAUGCUAGUUUAUGUGCCUGUGUGUGUGGAUGGGUGUGUGUCUGUCUUGGGAUGGGGUGUUCUUGCACCACUUUGUGUUCUUAGUGAGACCACAGUGUAAGUGGCCGUGUGUGUGUGUGGGGGGGGGCACCUAGACAUUGUGGUGUGUCUGUAUGGCUCUGUGUUUUCAGGGGUGGGUGACACAGGCCUGUCUGAUGAGCACCAGGUCUGUUCCAGGCUGUGGCAAGCUGGCUCCUGGCUCAGAAGUGACAAAGCUGCAGUACAGAGCUCUUGCGGUCGCACUAGUGUGGAAUUCUCGGGUGUCAAGG
B5: ENSMUSG00000043670.211|Diras1 (ssRNA)
RNA: GGGAGUUCUACAGUCCGACGAUCGCUUCGAUAUCCGCAUGCUAGUGCCUGUGUGUGUGGAUGGGUGUGUGUCUGUCUUGGGAUGGGGUGUUCUUGCACCACUUUGUGUUCUUAGUGAGACCACAGUGUAAGUGGCCGUGUGUGUGUGUGGGGGGGGGCACCUAGACAUUGUGGUGUGUCUGUAUGGCUCUGUGUUUUCAGGGGUGGGUGACACAGGCCUGUCUGAUGAGCACCAGGUCUGUUCCAGGCUGUGGCAAGCUGGCUCCUGGCUCAGAAGUGACAAAGCUGCAGUACAGAGGCCUCACUCUUGCGGUCGCACUAGUGUGGAAUUCUCGGGUGUCAAGG
B6: ENSMUSG00000043670.215|Diras1 (ssRNA)
RNA: GGGAGUUCUACAGUCCGACGAUCGCUUCGAUAUCCGCAUGCUAGUGUCUGUCUUGGGAUGGGGUGUUCUUGCACCACUUUGUGUUCUUAGUGAGACCACAGUGUAAGUGGCCGUGUGUGUGUGUGGGGGGGGGCACCUAGACAUUGUGGUGUGUCUGUAUGGCUCUGUGUUUUCAGGGGUGGGUGACACAGGCCUGUCUGAUGAGCACCAGGUCUGUUCCAGGCUGUGGCAAGCUGGCUCCUGGCUCAGAAGUGACAAAGCUGCAGUACAGAGGCCUCAGUGUGAGGUCAUCACCUCACAGUGCUCUUGCGGUCGCACUAGUGUGGAAUUCUCGGGUGUCAAGG
B7: ENSMUSG00000043670.203|Diras1|6:10;40:44;54:63;69:76;109:113;142:154;178:183;186:190;195:199 (ssRNA)
RNA: GGGAGUUCUACAGUCCGACGAUCGCUUCGAUAUCCGCAUGCUAGGGCCACACACCCACCCAGAUGAGGGUGACUUAGAAUUCACACAUUAUGUGCCACACACACACGAUGGCACACACACUGUCUUGGGAUGGGGUGUUCUUGCACCACUUACACAUCUUAGUGAGACCACAGUGUAAGUGGCCCACACACACACACGGGGGGGGCACCUAGACAUUGUGCACACACUCAUACGCUCACACAUUUCAGGGGUGGGUGACACAGGCCUGUCUGAUGAGCACCAGGUCUGUUCCAGGCUGUGGCACUCUUGCGGUCGCACUAGUGUGGAAUUCUCGGGUGUCAAGG
B8: ENSMUSG00000043670.208|Diras1 (ssRNA)
RNA: GGGAGUUCUACAGUCCGACGAUCGCUUCGAUAUCCGCAUGCUAUUAGAAUUCUGUGUUUAUGUGCCUGUGUGUGUGGAUGGGUGUGUGUCUGUCUUGGGAUGGGGUGUUCUUGCACCACUUUGUGUUCUUAGUGAGACCACAGUGUAAGUGGCCGUGUGUGUGUGUGGGGGGGGGCACCUAGACAUUGUGGUGUGUCUGUAUGGCUCUGUGUUUUCAGGGGUGGGUGACACAGGCCUGUCUGAUGAGCACCAGGUCUGUUCCAGGCUGUGGCAAGCUGGCUCCUGGCUCAGAAGUGACAAAGCCUCUUGCGGUCGCACUAGUGUGGAAUUCUCGGGUGUCAAGG
B9: ENSMUSG00000043670.207|Diras1 (ssRNA)
RNA: GGGAGUUCUACAGUCCGACGAUCGCUUCGAUAUCCGCAUGCUAGGUGACUUAGAAUUCUGUGUUUAUGUGCCUGUGUGUGUGGAUGGGUGUGUGUCUGUCUUGGGAUGGGGUGUUCUUGCACCACUUUGUGUUCUUAGUGAGACCACAGUGUAAGUGGCCGUGUGUGUGUGUGGGGGGGGGCACCUAGACAUUGUGGUGUGUCUGUAUGGCUCUGUGUUUUCAGGGGUGGGUGACACAGGCCUGUCUGAUGAGCACCAGGUCUGUUCCAGGCUGUGGCAAGCUGGCUCCUGGCUCAGAAGUGACUCUUGCGGUCGCACUAGUGUGGAAUUCUCGGGUGUCAAGG

The binders below were run against TDP-43 (Homo sapiens, UniProt Q13148 1-414) (assay: RNA Bind-n-Seq with designed 260-mer pool; 25 mM Tris-HCl, 150 mM KCl, 3 mM MgCl2, BSA (printed 500 mg/mL), 20 units/mL SUPERase IN; pH not stated; 500 nM RNA pool, 1 h, 4 C; TDP-43 5, 50, 500 nM; high values mean tight binding). Conditions: protein: recombinant; tags: SBP (GST cleaved off with PreScission; pGEX-GST-SBP).
Chain of TDP-43 (Q13148 whole entry): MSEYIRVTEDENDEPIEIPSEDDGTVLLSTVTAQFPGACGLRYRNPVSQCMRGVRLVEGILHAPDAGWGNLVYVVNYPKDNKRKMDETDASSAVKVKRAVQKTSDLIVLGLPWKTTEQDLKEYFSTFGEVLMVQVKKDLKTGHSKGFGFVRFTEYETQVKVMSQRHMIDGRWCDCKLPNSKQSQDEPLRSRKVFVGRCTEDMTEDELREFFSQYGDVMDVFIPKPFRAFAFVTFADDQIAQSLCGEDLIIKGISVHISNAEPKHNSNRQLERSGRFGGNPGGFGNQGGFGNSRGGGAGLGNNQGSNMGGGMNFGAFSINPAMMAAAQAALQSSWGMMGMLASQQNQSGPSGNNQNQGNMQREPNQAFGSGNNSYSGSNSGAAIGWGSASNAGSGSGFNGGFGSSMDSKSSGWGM
Outline: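 Recombinant SBP-tagged TDP-43 at 5, 50 or 500 nM was captured on streptavidin beads, then incubated 1 h at 4 °C with 500 nM of an in vitro-transcribed 260-nt 3′ UTR oligo pool in 25 mM Tris-HCl, 150 mM KCl, 3 mM MgCl2, BSA and SUPERase IN. Bound RNA was washed, eluted with biotin, reverse transcribed, PCR-amplified and sequenced. Binding is R, each oligo's mapped-read-normalized abundance in the bound sample divided by its abundance in input. Duplicates used two independent protein batches.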

**Q.** Which binding signal does the source give for B1 here?
**A.** The binding signal was 7.32 R (bound/input frequency ratio).

**Q.** With B2 as the binder, how does the binding signal read?
**A.** Its binding signal is 7.36 R (bound/input frequency ratio).

**Q.** B3 was tested. Which binding signal did it give?
**A.** The binding signal was 4.93 R (bound/input frequency ratio).

**Q.** Which binding signal does the source give for B4 here?
**A.** Its binding signal is 5.7 R (bound/input frequency ratio).

**Q.** Which binding signal does the source give for B5 here?
**A.** Its binding signal is 5.36 R (bound/input frequency ratio).

**Q.** For B6, which binding signal is on record?
**A.** Its binding signal is 3.25 R (bound/input frequency ratio).

**Q.** With B7 as the binder, how does the binding signal read?
**A.** Its binding signal is 1.5 R (bound/input frequency ratio).

**Q.** With B8 as the binder, how does the binding signal read?
**A.** Its binding signal is 7.79 R (bound/input frequency ratio).

**Q.** For B9, which binding signal is on record?
**A.** Its binding signal is 8.86 R (bound/input frequency ratio).

From publication PMC12864922, “TDP-43 directly inhibits mRNA accumulation in neurites through modulation of mRNA stability”
